Common to all, as to format: functional
Experiment [1] addresses Solute carrier family 2, facilitated glucose transporter member 1 (Homo sapiens) (UniProt P11166). Description: ST_JUDE_LEISH: Cytotoxicity at 2uM final concentration against transgenic Leishmania Mexicana promastigotes LmGLUT1 that are glucose transport deficient and complemented with the human glucose transporter GLUT1. Activity is measured by DNA content using SYBR green in vitro.

The target of experiment [2] is Hexose transporter 1 (Plasmodium falciparum) (UniProt O97467). Description: ST_JUDE_LEISH: Cytotoxicity at 2uM final concentration against transgenic Leishmania Mexicana promastigotes LmPfHT that are glucose transport deficient and complemented with the Plasmodium falciparum hexose transporter. Activity is measured by DNA content using SYBR green in vitro.
In experiment [3] the target is Glucose transporter (Leishmania mexicana) (UniProt O61059). The experiment can be described thus: ST_JUDE_LEISH: Cytotoxicity at 2uM final concentration against transgenic Leishmania Mexicana promastigotes LmGT2 that are glucose transport deficient and complemented with the L. Mexicana glucose transporter 2. Activity is measured by DNA content using SYBR green in vitro.

Sequence of Solute carrier family 2, facilitated glucose transporter member 1 (Homo sapiens) (P11166 whole entry): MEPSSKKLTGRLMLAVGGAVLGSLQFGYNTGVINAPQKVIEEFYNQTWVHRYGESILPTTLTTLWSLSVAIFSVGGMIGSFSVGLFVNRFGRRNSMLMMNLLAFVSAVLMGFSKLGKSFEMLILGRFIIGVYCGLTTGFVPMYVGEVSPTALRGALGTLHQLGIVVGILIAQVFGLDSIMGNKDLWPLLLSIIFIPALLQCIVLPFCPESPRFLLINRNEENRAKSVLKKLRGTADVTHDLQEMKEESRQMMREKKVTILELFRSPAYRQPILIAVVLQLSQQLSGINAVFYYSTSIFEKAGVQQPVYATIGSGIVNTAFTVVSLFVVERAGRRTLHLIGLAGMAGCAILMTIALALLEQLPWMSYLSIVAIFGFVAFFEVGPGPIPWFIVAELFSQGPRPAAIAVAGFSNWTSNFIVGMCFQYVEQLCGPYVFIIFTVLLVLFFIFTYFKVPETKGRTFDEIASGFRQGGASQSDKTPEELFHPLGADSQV

As to `COc1ccc(N2CCN(CCCCNC(=O)c3ccc(NC(=O)c4cc(Cl)cc(Cl)c4)cc3)CC2)c(OC)c1`, the results for the inhibition in experiment [1], in experiment [2] and in experiment [3] were 2.07%, 3.87% and 3.2%, respectively.

Turning to `CCCCCCN1CCC(NCc2cccc3ccccc23)CC1`, the inhibition amounted to 7.18% in experiment [1], 12.1% in experiment [2] and 13.7% in experiment [3].

With `COc1cccc(NC(=O)c2cc(Br)cc(N3CCN(c4ccncc4)CC3)c2)c1`, the inhibition is 2.41% in experiment [1], 2.07% in experiment [2] and 2.41% in experiment [3].

For `CC(C)Cc1nc(N2CCOCC2)c2nnn(Cc3ccccc3)c2n1`, the inhibition came to 3.23% in experiment [1], 1.31% in experiment [2] and 1.84% in experiment [3].

On to `COc1ccc2c(=NN=Cc3ccccc3Cl)cc(C)[nH]c2c1`, for which the results for the inhibition in experiment [1], in experiment [2] and in experiment [3] were 0.91%, 0.95% and 0.2%, respectively.

As for `CC(=O)Nc1cccc(C(=O)Nc2ccc(-c3cccc(-c4nc5cc(F)ccc5[nH]4)c3)cc2)c1`, the values for the inhibition in experiment [1], in experiment [2] and in experiment [3] were 4.65%, 4.15% and 5.47%, respectively.

`Cc1cccc2nc(-c3ccc(-c4ccc(NC(=O)Nc5ccc(Cl)cc5)cc4)cc3)[nH]c12`: the results for the inhibition in experiment [1], in experiment [2] and in experiment [3] were -1.7%, 1.17% and -1.04%, respectively.

Regarding `Cc1ccc(S(=O)(=O)NC2CCN(CCNC(=O)Nc3cc(C)nc4ccccc34)C2)cc1` (stereo not drawn), the inhibition amounted to 4.78% in experiment [1], 4.12% in experiment [2] and 0.31% in experiment [3].

Turning to `CC(Sc1nnc(-c2ccccc2Br)[nH]1)C(=O)Nc1ccc(F)cc1` (stereo not drawn), the inhibition stood at 10.4% in experiment [1], 9.07% in experiment [2] and 6.58% in experiment [3].

Take `CCCCN1CCCN(Cc2cccc(NC(=O)c3ccc(-c4ccccc4)cc3)c2)CC1`: the inhibition was 1.16% in experiment [1], -2.15% in experiment [2] and -1.31% in experiment [3].

On to `Cc1ccccc1C1CCN(C2CCC(NC(=O)/C=C/c3cccc(C(F)(F)F)c3)CC2)CC1` (stereo not drawn), for which the results for the inhibition in experiment [1], in experiment [2] and in experiment [3] were 1.86%, 0.37% and 2.39%, respectively.

In the case of `O=c1cc(NCCCNC2CCOc3c(Cl)cccc32)[nH]c2ccccc12` (stereo not drawn), the inhibition in experiment [1] was 0.96%; in experiment [2], 1.67%; in experiment [3] it was 2.03%.

As for `O=C(/C=C/c1ccccc1O)NCCCCCN1CCC(c2c[nH]c3ccccc23)CC1`, the results for the inhibition in experiment [1], in experiment [2] and in experiment [3] were 3.82%, 2.03% and 1.37%, respectively.

With `O=C(CCc1cccnc1)Nc1cccc(-c2ccc(-c3nc4cc(C(F)(F)F)ccc4[nH]3)cc2)c1`, the inhibition in experiment [1] worked out at 9.2%; in experiment [2], 7.53%; in experiment [3], 6.85%.

`NOCCCCOc1ccc(Br)cc1`: the figures for the inhibition in experiment [1], in experiment [2] and in experiment [3] were 3.74%, 5.13% and 2.59%, respectively.

Take `COc1cc(F)c2nccc([C@@H](O)CN3CCC(NCc4ccc5c(n4)NC(=O)CS5)CC3)c2c1`: the inhibition in experiment [1] is -0.92%; in experiment [2], -1.04%; in experiment [3] it was -1.38%.

As for `O=[N+]([O-])c1ccc(/C=N/O)nc1`, the inhibition in experiment [1] was 88.1%; in experiment [2] it was 91.2%; in experiment [3], 84.6%.

With `O=C(Nc1ccc(OC2CCN(Cc3ccsc3)C2)c(Cl)c1)c1ccc2ncccc2c1` (stereo not drawn), the values for the inhibition in experiment [1], in experiment [2] and in experiment [3] were -0.7%, 0.74% and -0.92%, respectively.

Consider `COc1ccc(S(=O)(=O)NCC2CCCN(CCCCCNC(=O)/C=C/c3ccc(Cl)c(Cl)c3)C2)cc1` (stereo not drawn), for which the inhibition in experiment [1] came to 0.97%; in experiment [2], 0.66%; in experiment [3] it was 3.47%.

Take `Cc1cc2nc(-c3cccc(C(=O)NC4CCN(Cc5ccccc5)CC4)c3)[nH]c2cc1C`: the inhibition came to 1.16% in experiment [1], 1.99% in experiment [2] and 1.84% in experiment [3].

Turning to `N#Cc1ccc(CN2CCC(NC(=O)c3ccc(-c4nnc(-c5cccc6ccccc56)o4)cc3)CC2)cc1`, the inhibition in experiment [1] is 4.73%; in experiment [2] it was 2.48%; in experiment [3], -1.38%.

As for `COc1c(C2CCN(CCCCNC(=O)C=Cc3cc4cc(Cl)ccc4o3)CC2)ccc2c1CCCC2`, the inhibition in experiment [1] came out at 2.11%; in experiment [2] it was 0.56%; in experiment [3] it was 0.08%.

As to `c1ccc(CNc2cc(-c3ccccn3)nc(-c3ccccn3)n2)cc1`, the results for the inhibition in experiment [1], in experiment [2] and in experiment [3] were 24.5%, 4.72% and 8.35%, respectively.

In the case of `CS(=O)(=O)CCNCc1cc(-c2cc3ncnc(Nc4ccc(OCc5cccc(F)c5)c(Cl)c4)c3s2)cs1`, the inhibition in experiment [1] worked out at 5.58%; in experiment [2], 6.19%; in experiment [3], 5.4%.

In the case of `O=C(c1cc(C(=O)Nc2ccccc2F)c(=O)n(-c2ccccc2F)c1)c1cc(Cl)ccc1O`, the inhibition in experiment [1] was 1.31%; in experiment [2] it was -0.63%; in experiment [3], -2.18%.

Take `CCOC(=O)c1ccc(NC(=O)N(Cc2ccc(-c3ccc(CN4CCNCC4)cc3)cc2)C2CCN(Cc3ccccc3)CC2)cc1`: the inhibition is 3.61% in experiment [1], 2.86% in experiment [2] and -1.08% in experiment [3].

Usually inhibition stands for the drop in the measured response relative to a control, in per cent.

The values are drawn from ChEMBL document CHEMBL3433997, “St. Jude Leishmania screening dataset” (2016).
